# Data from PubChem BioAssay (Tox21).
# Results filed as inconclusive are left out. Where a call stands in place of a potency, no number is given. Unmarked numbers belong to inactive results. The source made the active and inactive calls. Unless noted, the call rests on the fitted dose curve; in most records, active means well fitted curve in the direction sought with a large enough effect in the repeat runs; inconclusive means weak or mixed curves; inactive means no such curve, though single readings can be large; an effect the other way counts as inactive or inconclusive. Non-standard residues stand in square brackets, D forms with d. Residues, ends and D or L forms follow the SMILES beside them. *: point of attachment. Sta = CC(C)C[C@H](N)[C@@H](O)CC(=O)O; Isovaleryl = CC(C)CC(=O)*
# Legend:
# [1] = qHTS assay to identify aromatase inhibitors - cell viability counter screen (AID 743084);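 further: cells stimulated with testosterone during compound exposure; nearly all actives have a fitted effect of over 55% in size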
# [2] = biological target: Aryl hydrocarbon receptor (Homo sapiens) (UniProt P35869); experiment: qHTS assay to identify small molecule that activate the aryl hydrocarbon receptor (AhR) signaling pathway (AID 743085); further: nearly all actives have a fitted effect of over 15% in size; further: potency means the concentration at half of the fitted maximal effect;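 on activation: HG2L7.5c1 human HepG2 liver cells with stably integrated DRE-driven firefly reporter; series mostly up to about 70 µM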
# Chain of Aryl hydrocarbon receptor (Homo sapiens) (P35869 whole entry, looked up): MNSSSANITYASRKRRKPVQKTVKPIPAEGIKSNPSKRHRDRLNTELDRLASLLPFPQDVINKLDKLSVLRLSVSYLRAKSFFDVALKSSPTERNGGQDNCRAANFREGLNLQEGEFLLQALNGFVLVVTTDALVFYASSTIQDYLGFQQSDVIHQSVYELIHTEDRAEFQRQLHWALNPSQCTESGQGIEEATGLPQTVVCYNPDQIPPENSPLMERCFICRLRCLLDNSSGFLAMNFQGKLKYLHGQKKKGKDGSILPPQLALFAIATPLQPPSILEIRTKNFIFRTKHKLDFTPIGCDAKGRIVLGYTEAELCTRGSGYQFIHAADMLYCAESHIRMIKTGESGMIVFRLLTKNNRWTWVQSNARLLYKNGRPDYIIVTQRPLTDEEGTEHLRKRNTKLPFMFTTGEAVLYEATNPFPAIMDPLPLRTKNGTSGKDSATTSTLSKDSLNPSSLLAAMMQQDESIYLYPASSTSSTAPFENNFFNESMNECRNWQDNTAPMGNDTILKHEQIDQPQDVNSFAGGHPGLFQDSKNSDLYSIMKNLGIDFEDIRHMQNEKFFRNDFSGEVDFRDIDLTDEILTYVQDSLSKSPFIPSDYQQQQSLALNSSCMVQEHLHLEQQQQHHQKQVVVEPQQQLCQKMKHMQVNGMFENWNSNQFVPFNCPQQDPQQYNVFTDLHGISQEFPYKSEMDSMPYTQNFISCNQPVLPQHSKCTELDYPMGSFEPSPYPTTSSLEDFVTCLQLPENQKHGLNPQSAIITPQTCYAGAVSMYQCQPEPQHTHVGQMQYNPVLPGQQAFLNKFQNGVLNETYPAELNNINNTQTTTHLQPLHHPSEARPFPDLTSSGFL
# In short: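 24 h compound exposure, 37C, HepG2-derived HG2L7.5c1 cells with DRE-responsive luciferase. Readouts: fluorescence viability, then luminescence at room temperature after 30 min.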
# [3] = qHTS assay to identify small molecule that activate the aryl hydrocarbon receptor (AhR) signaling pathway - cell viability counter screen (AID 743086);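 further: HepG2 liver cells carrying the AhR DRE luciferase reporter; series mostly up to about 70 µM; nearly all actives have a fitted effect of over 45% in size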
# In short: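 HepG2-AhR-luc (HG2L7.5c1) cells, 4000/well, treated 24 h at 37 C with compound; viability measured as CellTiter-Fluor fluorescence after 30 min in the same wells as the luciferase read.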
# [4] = biological target: Peroxisome proliferator-activated receptor gamma (Homo sapiens) (UniProt P37231); experiment: qHTS assay to identify small molecule agonists of the peroxisome proliferator-activated receptor gamma (PPARg) signaling pathway (AID 743094; active means well fitted activation curve with a large enough effect in the signal ratio in the repeat runs, not every such curve was filed as active; the % refers to the signal ratio)
# Chain of Peroxisome proliferator-activated receptor gamma (Homo sapiens) (P37231 whole entry, looked up): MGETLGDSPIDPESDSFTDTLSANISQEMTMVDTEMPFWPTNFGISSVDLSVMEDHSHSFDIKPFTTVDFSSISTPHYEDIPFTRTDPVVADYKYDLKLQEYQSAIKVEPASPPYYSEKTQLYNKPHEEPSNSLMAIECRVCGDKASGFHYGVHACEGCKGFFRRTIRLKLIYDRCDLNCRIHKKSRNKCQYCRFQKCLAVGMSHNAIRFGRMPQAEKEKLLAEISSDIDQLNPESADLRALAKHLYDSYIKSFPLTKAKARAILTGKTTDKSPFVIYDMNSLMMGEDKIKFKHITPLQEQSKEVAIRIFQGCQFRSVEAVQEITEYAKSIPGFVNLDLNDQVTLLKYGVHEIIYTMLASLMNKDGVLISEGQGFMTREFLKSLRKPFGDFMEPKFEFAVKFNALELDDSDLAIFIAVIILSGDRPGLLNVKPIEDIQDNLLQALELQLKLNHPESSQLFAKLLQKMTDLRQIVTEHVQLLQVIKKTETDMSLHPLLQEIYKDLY
# In short: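 Cell-based bla reporter, HEK293H background, PPARg-driven UAS. Pre-incubation 5 h, 37C, 5% CO2. Compound 17 h, 37C. Substrate 1 h RT; fluorescence.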
# [5] = biological target: Peroxisome proliferator-activated receptor gamma (Homo sapiens) (UniProt P37231); experiment: qHTS assay to identify small molecule antagonists of the peroxisome proliferator-activated receptor gamma (PPARg) signaling pathway (AID 743191; calls by dose curve; further: series mostly up to about 63 µM; nearly all actives have a fitted effect of over 30% in size)
# In short: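 GeneBLAzer PPARg UAS-bla HEK293H cells, 5 h post-plating, exposed to compounds 17 h at 37C. LiveBLAzer B/G FRET substrate added for 1 h at room temperature; beta-lactamase reporter read by fluorescence intensity.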
# [6] = qHTS assay to identify small molecule antagonists of the peroxisome proliferator-activated receptor gamma (PPARg) signaling pathway - cell viability counter screen (AID 743194); further: nearly all actives have a fitted effect of over 55% in size
# In short: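 Cytotoxicity counter screen in PPARg-bla HEK293H cells, same wells as reporter assay. Compounds plus 50 nM rosiglitazone (final) for 17 h at 37 C, then viability read by CellTiter-Glo luminescence.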
# [7] = qHTS assay for small molecule agonists of the antioxidant response element (ARE) signaling pathway (AID 743202; active means well fitted activation curve with a large enough effect in the signal ratio in the repeat runs, not every such curve was filed as active; the % refers to the signal ratio)
# In short: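 HepG2 ARE-bla cells; 16 h treatment at 37 C; FRET-based beta-lactamase fluorescence read after 2 h substrate incubation at room temperature.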
# [8] = qHTS assay for small molecule agonists of the antioxidant response element (ARE) signaling pathway - cell viability counter screen (AID 743203; calls by dose curve; further: nearly all actives have a fitted effect of over 55% in size)
# In short: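 Measured in the same wells as the beta-lactamase ARE reporter, this read-out is CellTiter-Glo luminescence from HepG2 ARE-bla cells given compounds for 16 hrs.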
# [9] = qHTS assay for small molecule activators of the heat shock response signaling pathway - cell viability counter screen (AID 743209); further: nearly all actives have a fitted effect of over 50% in size
# In short: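 Same-well multiplex: after 2.5 h room-temperature incubation with LiveBLAzer B/G substrate and fluorescence reading, CellTiter-Glo reagent was added to HSE-bla HeLa cells that had received compound for 5 h at 37 C; luminescence read after 30 min.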
# [10] = qHTS assay for small molecule activators of the heat shock response signaling pathway (AID 743210; active means well fitted activation curve with a large enough effect in the signal ratio in the repeat runs, with a control signal flat, not every such curve was filed as active; the % refers to the signal ratio;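 further: HeLa cells with beta-lactamase reporter driven by heat shock elements; series mostly up to about 63 µM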)
# In short: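 Following overnight attachment, HSE-bla HeLa cells received test compounds for 5 h at 37 C; beta-lactamase activity was then detected via FRET substrate fluorescence.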
smiles,measurement,setting,value
CC/C=C\CCOC(=O)c1ccccc1,outcome,[1],inactive
same,Potency,[2],inactive
same,outcome,[3],inactive
same,outcome,[4],inactive
same,outcome,[5],inactive
same,outcome,[6],inactive
same,Potency,[7],inactive
same,outcome,[8],inactive
same,Potency,[9],inactive
same,outcome,[10],inactive
COC(=O)c1ccc(C(=O)O)cc1,outcome,[1],inactive
same,Potency,[2],inactive
same,outcome,[3],inactive
same,outcome,[4],inactive
same,outcome,[5],inactive
same,outcome,[6],inactive
same,Potency,[7],inactive
same,outcome,[8],inactive
same,Potency,[9],inactive
same,outcome,[10],inactive
CCOC(=O)CC(C(C)=O)C(C)=O,outcome,[1],inactive
same,Potency,[2],inactive
same,outcome,[3],inactive
same,outcome,[4],inactive
same,outcome,[5],inactive
same,outcome,[6],inactive
same,Potency,[7],inactive
same,outcome,[8],inactive
same,Potency,[9],inactive
same,outcome,[10],inactive
CCCCCCCCCCCCCCCC(=O)OC,outcome,[1],inactive
same,Potency,[2],inactive
same,outcome,[3],inactive
same,outcome,[4],inactive
same,outcome,[5],inactive
same,outcome,[6],inactive
same,Potency,[7],inactive
same,outcome,[8],inactive
same,Potency,[9],inactive
COc1cc(OC)cc(OC)c1,outcome,[1],inactive
same,Potency,[2],inactive
same,outcome,[3],inactive
same,outcome,[4],inactive
same,outcome,[5],inactive
same,outcome,[6],inactive
same,Potency,[7],inactive
same,outcome,[8],inactive
same,Potency,[9],inactive
same,outcome,[10],inactive
CCCCCCCCCCCCCCBr,outcome,[1],inactive
same,Potency,[2],inactive
same,outcome,[3],inactive
same,outcome,[4],inactive
same,outcome,[5],inactive
same,outcome,[6],inactive
same,Potency,[7],inactive
same,outcome,[8],inactive
same,Potency,[9],inactive
same,outcome,[10],inactive
Cc1ccc(S(=O)(=O)NC(=O)NN2CC3CCCC3C2)cc1 (centres undefined),outcome,[1],inactive
same,Potency,[2],inactive
same,outcome,[3],inactive
same,outcome,[4],inactive
same,outcome,[5],inactive
same,outcome,[6],inactive
same,Potency,[7],inactive
same,outcome,[8],inactive
same,Potency,[9],inactive
same,outcome,[10],inactive
CC(C)CC(=O)N[C@H](C(=O)N[C@H](C(=O)N[C@@H](CC(C)C)[C@@H](O)CC(=O)N[C@@H](C)C(=O)N[C@@H](CC(C)C)[C@@H](O)CC(=O)O)C(C)C)C(C)C (Isovaleryl-VV[Sta]A[Sta]-OH),outcome,[1],inactive
same,Potency,[2],inactive
same,outcome,[3],inactive
same,outcome,[4],inactive
same,outcome,[5],inactive
same,outcome,[6],inactive
same,Potency,[7],inactive
same,outcome,[8],inactive
same,Potency,[9],inactive
CCCC(=O)C(CC)Sc1ccoc1C (centres undefined),outcome,[1],inactive
same,Potency,[2],inactive
same,outcome,[3],inactive
same,outcome,[4],inactive
same,outcome,[5],inactive
same,outcome,[6],inactive
same,Potency,[7],inactive
same,outcome,[8],inactive
same,Potency,[9],inactive
same,outcome,[10],inactive
Cc1ccc2cccnc2c1,outcome,[1],inactive
same,Potency,[2],inactive
same,outcome,[3],inactive
same,outcome,[4],inactive
same,outcome,[5],inactive
same,outcome,[6],inactive
same,Potency,[7],inactive
same,outcome,[8],inactive
same,Potency,[9],inactive
COCc1nnc(-c2ccc[n+]([O-])c2)n1-c1c(Cl)c(Cl)cc2[nH]c(=O)c(=O)[nH]c12,outcome,[1],inactive
same,Potency,[2],inactive
same,outcome,[3],inactive
same,outcome,[4],inactive
same,outcome,[5],inactive
same,outcome,[6],inactive
same,Potency,[7],inactive
same,outcome,[8],inactive
same,Potency,[9],inactive
same,outcome,[10],inactive
CC(CC(=O)Cl)CC(C)(C)C (centres undefined),outcome,[1],inactive
same,Potency,[2],inactive
same,outcome,[3],inactive
same,outcome,[4],inactive
same,outcome,[5],inactive
same,outcome,[6],inactive
same,Potency,[7],inactive
same,outcome,[8],inactive
same,Potency,[9],inactive
O=Cc1ccccc1S(=O)(=O)O,outcome,[1],inactive
same,Potency,[2],inactive
same,outcome,[3],inactive
same,outcome,[4],inactive
same,outcome,[5],inactive
same,outcome,[6],inactive
same,Potency,[7],inactive
same,outcome,[8],inactive
same,Potency,[9],inactive
same,outcome,[10],inactive
CC(C)(C)C(=O)CC(=O)C(C)(C)C,outcome,[1],inactive
same,Potency,[2],inactive
same,outcome,[3],inactive
same,outcome,[4],inactive
same,outcome,[5],inactive
same,outcome,[6],inactive
same,outcome,[8],inactive
same,Potency,[9],inactive
C=CC(=O)CC,outcome,[1],inactive
same,Potency,[2],inactive
same,outcome,[3],inactive
same,outcome,[4],inactive
same,outcome,[5],inactive
same,outcome,[6],inactive
same,Potency,[7],inactive
same,outcome,[8],inactive
same,Potency,[9],inactive
same,outcome,[10],inactive
Cc1ccc(N)nc1,outcome,[1],inactive
same,Potency,[2],inactive
same,outcome,[3],inactive
same,outcome,[4],inactive
same,outcome,[5],inactive
same,outcome,[6],inactive
same,Potency,[7],inactive
same,outcome,[8],inactive
same,outcome,[10],inactive
CC(C)OCCO,outcome,[1],inactive
same,Potency,[2],inactive
same,outcome,[3],inactive
same,outcome,[4],inactive
same,outcome,[5],inactive
same,outcome,[6],inactive
same,Potency,[7],inactive
same,Potency,[9],inactive
same,outcome,[10],inactive
C/C=C(\C)C=O,outcome,[1],inactive
same,Potency,[2],inactive
same,outcome,[3],inactive
same,outcome,[4],inactive
same,outcome,[5],inactive
same,outcome,[6],inactive
same,Potency,[7],inactive
same,Potency,[9],inactive
same,outcome,[10],inactive
CC/C=C\CCCCCCCCCCOC(C)=O,outcome,[1],inactive
same,Potency,[2],inactive
same,outcome,[3],inactive
same,outcome,[4],inactive
same,outcome,[5],inactive
same,outcome,[6],inactive
same,Potency,[7],inactive
same,outcome,[8],inactive
same,Potency,[9],inactive
same,outcome,[10],inactive
CCCCN=C(N)N=C(N)N,outcome,[1],inactive
same,Potency,[2],inactive
same,outcome,[3],inactive
same,outcome,[4],inactive
same,outcome,[5],inactive
same,outcome,[6],inactive
same,outcome,[8],inactive
same,Potency,[9],inactive
same,outcome,[10],inactive
CCCCC(CC)COC(=O)CC#N (centres undefined),outcome,[1],inactive
same,Potency,[2],inactive
same,outcome,[3],inactive
same,outcome,[4],inactive
same,outcome,[5],inactive
same,outcome,[6],inactive
same,Potency,[7],inactive
same,outcome,[8],inactive
same,Potency,[9],inactive
same,outcome,[10],inactive
C=CCN1CCc2nc(N)sc2CC1,outcome,[1],inactive
same,Potency,[2],inactive
same,outcome,[3],inactive
same,outcome,[4],inactive
same,outcome,[5],inactive
same,outcome,[6],inactive
same,Potency,[7],inactive
same,Potency,[9],inactive
same,outcome,[10],inactive
O=C(O)CCC(=O)Nc1ccc(S(=O)(=O)Nc2nccs2)cc1,outcome,[1],inactive
same,Potency,[2],inactive
same,outcome,[3],inactive
same,outcome,[4],inactive
same,outcome,[5],inactive
same,outcome,[6],inactive
same,Potency,[7],inactive
same,Potency,[9],inactive
same,outcome,[10],inactive
CCCCCCCCOCCC#N,outcome,[1],inactive
same,Potency,[2],inactive
same,outcome,[3],inactive
same,outcome,[4],inactive
same,outcome,[5],inactive
same,outcome,[6],inactive
same,outcome,[8],inactive
same,Potency,[9],inactive
CN(C)CCCN(C)C,"activity change, negative = cytotoxicity",[1],2.06% [at 8.47 µM]
same,activation,[2],-0.58% [at 8.47 µM]
same,"viability change, negative = cytotoxic",[3],-2.64% [at 8.47 µM]
same,activation,[4],-0.396% [at 7.08 µM]
same,"ratio activity, negative = inhibition",[5],4.44% [at 5.95 µM]
same,"activity change, negative = cytotoxicity",[6],-7.23% [at 5.95 µM]
same,activation,[7],-1.85% [at 8.36 µM]
same,"viability change, negative = cytotoxic",[8],5.88% [at 8.36 µM]
same,activation,[10],-0.827% [at 5.95 µM]
CCCOc1ccc(C(=O)OCCN(CC)CC)cc1N,outcome,[1],inactive
same,Potency,[2],1.33 µM (active)
same,outcome,[3],inactive
same,outcome,[4],inactive
same,outcome,[5],inactive
same,outcome,[6],inactive
same,outcome,[8],inactive
same,Potency,[9],inactive
same,outcome,[10],inactive
